Data from PubChem BioAssay AID588354 (The Scripps Research Institute Molecular Screening Center, 2011).
The campaign covered roughly 360,000 compounds. About 430 (0.12%) were called active. Many of the other results were omitted from the sample, so actives are more common in it than they were. A number with no mark means an inactive call.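 How the source made its calls: active means inhibition above the campaign mean plus 3 SD, with each screening campaign given its own cutoff (cut at about 60% in these data); inactive means the rest.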

What follows are compounds tested against Nuclear receptor coactivator 1 (Homo sapiens) (UniProt Q15788) (assay: SRC1 coactivator transcriptional activity inhibitors, primary screen, cell-based, luminescence (AID 588354;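 further: 0% = DMSO treated cells and 100% = gossypol at 36 µM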)). Settings: HEK293 GAL4-SRC1 luciferase reporter, at 3.6 µM, stronger effect = higher value.
Nuclear receptor coactivator 1 (Homo sapiens), sequence (Q15788 whole entry, looked up, the tested form may be a part): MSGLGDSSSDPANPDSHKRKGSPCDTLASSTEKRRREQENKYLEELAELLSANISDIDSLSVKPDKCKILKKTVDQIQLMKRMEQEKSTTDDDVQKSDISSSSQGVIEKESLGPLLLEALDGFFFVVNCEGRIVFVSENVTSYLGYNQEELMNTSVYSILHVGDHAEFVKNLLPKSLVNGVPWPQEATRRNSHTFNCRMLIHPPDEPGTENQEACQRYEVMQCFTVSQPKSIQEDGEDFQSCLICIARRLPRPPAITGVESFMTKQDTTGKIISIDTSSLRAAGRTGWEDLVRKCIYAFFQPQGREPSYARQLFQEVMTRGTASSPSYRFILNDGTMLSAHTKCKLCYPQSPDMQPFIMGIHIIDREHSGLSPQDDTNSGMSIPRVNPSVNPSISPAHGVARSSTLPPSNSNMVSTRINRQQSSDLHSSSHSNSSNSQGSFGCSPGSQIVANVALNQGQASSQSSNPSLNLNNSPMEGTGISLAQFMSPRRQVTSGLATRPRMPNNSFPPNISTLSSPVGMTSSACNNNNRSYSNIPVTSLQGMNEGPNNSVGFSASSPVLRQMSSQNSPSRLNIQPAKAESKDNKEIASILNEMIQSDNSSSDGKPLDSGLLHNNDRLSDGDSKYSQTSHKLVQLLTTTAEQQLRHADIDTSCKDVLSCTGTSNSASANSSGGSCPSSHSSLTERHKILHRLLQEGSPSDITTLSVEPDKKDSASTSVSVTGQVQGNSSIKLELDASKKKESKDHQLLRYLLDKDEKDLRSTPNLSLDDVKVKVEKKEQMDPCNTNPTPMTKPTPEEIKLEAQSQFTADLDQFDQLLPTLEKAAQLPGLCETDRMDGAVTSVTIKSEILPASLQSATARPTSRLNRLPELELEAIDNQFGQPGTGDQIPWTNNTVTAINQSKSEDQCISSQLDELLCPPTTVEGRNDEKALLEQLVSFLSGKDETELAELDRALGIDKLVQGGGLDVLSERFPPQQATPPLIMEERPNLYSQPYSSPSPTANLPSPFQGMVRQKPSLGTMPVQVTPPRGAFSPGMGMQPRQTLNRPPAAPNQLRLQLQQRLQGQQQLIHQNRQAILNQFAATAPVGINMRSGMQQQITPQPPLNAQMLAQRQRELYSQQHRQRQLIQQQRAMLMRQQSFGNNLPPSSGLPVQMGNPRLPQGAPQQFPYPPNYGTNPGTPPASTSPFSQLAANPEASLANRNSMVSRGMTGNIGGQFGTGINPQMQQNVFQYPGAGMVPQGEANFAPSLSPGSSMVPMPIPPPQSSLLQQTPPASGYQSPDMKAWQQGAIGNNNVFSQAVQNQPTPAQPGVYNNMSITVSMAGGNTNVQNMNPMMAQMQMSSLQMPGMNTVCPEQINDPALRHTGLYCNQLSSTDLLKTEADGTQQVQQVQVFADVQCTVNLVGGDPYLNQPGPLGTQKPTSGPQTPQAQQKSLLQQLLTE

| SMILES | inhibition |
| --- | --- |
| CCC1(C)CC(CCNCc2ccc(N(C)C)cc2)(c2ccc(F)cc2)CCO1 (stereo not given) | -23.1% |
| C[C@]12CC[C@H](O)C[C@H]1CC[C@@H]1C2CC[C@]2(C)[C@@H](C3=CC(=O)OC3)[C@@H](O)C[C@]12O (stereo not given in full) | 53.1% |
| N[C@@H](Cc1c[nH]c2ccccc12)c1nnc(SCc2c(F)cccc2Cl)o1 | -58.9% |
| CNC(=O)N(C)c1nnc(C(C)(C)C)s1 | -3.52% |
| CC(=O)OC1C2(CC3N4C(=O)C5(CO)SSC4(CC31O)C(=O)N5C)OC(C)C(C)(C)C2=O (stereo not given) | 23.6% |
| Cc1cccc(-n2c(C)nc3cc(C(=O)N4CCC5(CC4)OCCO5)ccc32)c1 | 7.63% |
| CCOc1ccc(-c2cc(C)[n+](CCN(CC)CC)c(-c3ccc(OCC)cc3)c2)cc1 | 62% (active) |
| CCOC(=O)CC(SP1(=S)OCC2(CCCCO2)C(C2CCCCO2)O1)C(=O)OCC (stereo not given) | -3.46% |
| CC1CCC(N(C)C2CCN(C)CC2)CC1 (stereo not given) | 9.39% |
| COC1C(O)C(C)OC(OC2CCC3(C=O)C(CCC4C3CCC3(C)C(C5=CC(=O)OC5)CCC43O)C2)C1O (stereo not given) | 90.4% (active) |
| O=C(COc1ccc2ccccc2c1)N1CCN(Cc2ccncc2)CC1 | -6.36% |
| Cc1ccccc1NC(=O)COC(=O)c1cc(C)n(C2CC2)c1C | -22.1% |
| COC(=O)C1=C(c2ccc(Cl)c(C(F)(F)F)c2)C[C@@H]2CC[C@H]1N2C(=O)NC(C)C | 1.75% |
| Cn1cc(C(=O)OCC(=O)N2CCCC2)c2ccccc21 | -5.08% |
| CCC(C)(O)C(=O)OC1C(=O)OC2CC3C(C)=CC(=O)C(O)C3(C)C3C4(O)OCC23C1C(C)C4O (stereo not given) | 95.5% (active) |
